From PubChem BioAssay (EPA / NIEHS) come the findings set out here.

Activity calls are given as the source filed them. How the source made its calls: active means hit-call score of the fitted dose curve at least 0.9, where 1 is the maximum; inactive means score below 0.9.

Assay [1] can be described thus: ATG_CMV_CIS: Attagene CIS-FACTORIAL HepG2 Assay for human CMV (Internal Marker) (AID 2282928).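 Further: endpoint acts as a background internal control marker rather than a target.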 The conditions noted are these: HepG2 CMV promoter reporter, transcription factor profiling; actives raise or lower the signal. An outline of the steps:
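24 h chemical treatment, HepG2 with transient multi-reporter transfection; RNA → oligo(dT) RT → PCR → 6-FAM extension → HpaI digest → CE fluorescence. Bidirectional fit, DMSO negative control.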

Assay [2] is described as follows: ATG_ISRE_CIS: Attagene CIS-FACTORIAL HepG2 Assay for human Interferon Regulatory Factor 1 (IRF1) binding to an Interferon-Stimulated Response Element (ISRE) (AID 2282948). The conditions noted are these: HepG2 ISRE cis-reporter (Attagene), mRNA transcription readout; actives raise or lower the signal. An outline of the steps: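 Multiplexed mRNA reporter readout in human liver HepG2 cells: cis-element-driven reporters transfected, compound added for 24 h, transcripts amplified, fluorescently labelled and sized by capillary electrophoresis; curve fitting bidirectional against DMSO.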

The nature of assay [3]: ATG_M_32_CIS: Attagene CIS-FACTORIAL HepG2 Assay for M32 Transcription Factor (Internal Marker) (AID 2282949).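 Further: background control marker of the multiplexed CIS panel rather than a real target.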 Particulars: HepG2 Attagene cis-factorial M32 reporter, mRNA; actives raise or lower the signal. Put shortly:
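HepG2 human liver cells transiently transfected with cis-promoter-driven multiple reporter transcription units, dosed 24 h. Reporter mRNA quantified by RT-PCR, FAM-labelled primer extension, HpaI digest and capillary electrophoresis; bidirectional fit versus DMSO baseline.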

In assay [4] the target is Hepatocyte nuclear factor 6 (Homo sapiens) (UniProt Q9UBC0). Briefly: ATG_HNF6_CIS: Attagene CIS-FACTORIAL HepG2 Assay for human Hepatocyte Nuclear Factor 6 (HNF6) (AID 2282952). The conditions noted are these: HepG2 Attagene cis-factorial HNF6 reporter transcription; actives raise or lower the signal. An outline of the steps:
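Endogenous factor activity read in transiently transfected HepG2 via promoter-regulated reporter transcripts. RNA harvested 24 h post-dosing, reverse-transcribed, PCR-amplified, FAM-labelled, HpaI-digested and resolved by capillary electrophoresis; fitted in both directions against DMSO.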

Assay [5] addresses Heat shock factor protein 1 (Homo sapiens) (UniProt Q00613). Briefly: ATG_HSE_CIS: Attagene CIS-FACTORIAL HepG2 Assay for human Heat Shock Transcription Factor 1 (HSE) (AID 2282953). The conditions noted are these: HepG2 HSE cis-reporter, Attagene RNA transcription; actives raise or lower the signal. Put shortly: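 Read-out: fluorescence of reporter-specific RT-PCR fragments separated by capillary electrophoresis. HepG2 carrying transfected cis-element reporter units; 24 h dosing; activity fitted in both directions relative to DMSO baseline.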

Assay [6] is described as follows: ATG_RORE_CIS: Attagene CIS-FACTORIAL HepG2 Assay for human RAR-related Orphan Receptor Element (RORE) (AID 2282959). The conditions noted are these: HepG2 Attagene cis-factorial RORE reporter, mRNA; actives raise or lower the signal. An outline of the steps: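 Fluorescence intensity of reporter-specific cDNA fragments, separated by capillary electrophoresis, gives the signal. Source: HepG2 liver cells transiently transfected with cis-element reporters and exposed 24 h; DMSO-normalized bidirectional fit.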

A short description of assay [7]: ATG_TA_CIS: Attagene CIS-FACTORIAL HepG2 Assay for human TA Basal Promoter (AID 2282964). Particulars: HepG2 Attagene CIS-factorial TA basal promoter reporter; actives raise or lower the signal. An outline of the steps:
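Transfected HepG2, 24 h compound exposure; RNA → RT-PCR → FAM primer extension → HpaI cut → CE fluorescence. Gain/loss-of-signal fitted against DMSO negative control. Background-control readout.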

A short description of assay [8]: ATG_TCF_b_cat_CIS: Attagene CIS-FACTORIAL HepG2 Assay for human T-Cell-Factor with beta-catenin (TCF/b-cat) (AID 2282965). Particulars: HepG2 TCF/beta-catenin cis-reporter transcription, actives raise or lower the signal. Put shortly:
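HepG2 cells transiently transfected with multiple cis-promoter-regulated reporter transcription units, so endogenous transcription factor activity is measured. Reporter mRNA read 24 hours after dosing by RT-PCR, fluorescent labelling and capillary electrophoresis; bidirectional fitting against DMSO.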

Assay [9] can be described thus: ATG_TAL_CIS: Attagene CIS-FACTORIAL HepG2 Assay for human TAL Basal Promoter (AID 2282966).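 Further: background control endpoint measuring basal TAL promoter reporter mRNA not a specific factor.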 The conditions noted are these: HepG2 Attagene cis-factorial TAL promoter reporter; actives raise or lower the signal. An outline of the steps: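 Background-control endpoint: basal TAL promoter reporter transcripts in transiently transfected HepG2, measured 24 h after dosing. Read-out by RT-PCR with fluorescent primer extension and capillary electrophoresis; gain or loss of signal fitted relative to DMSO.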

Assay [10] can be described thus: ATG_TGFb_CIS: Attagene CIS-FACTORIAL HepG2 Assay for human Transforming Growth Factor (TGF) (AID 2282967). Particulars: HepG2 Attagene CIS TGFb reporter, mRNA transcription; actives raise or lower the signal. An outline of the steps: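 Readout: fluorescently labeled reporter cDNA fragments resolved by capillary electrophoresis after RT-PCR. Transfected HepG2 cells dosed for 24 h; endogenous TF activity at TGFB1-linked cis element; gain or loss fitted relative to DMSO.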

Assay [11] is described as follows: ATG_VDRE_CIS: Attagene CIS-FACTORIAL HepG2 Assay for human Vitamin D Receptor Element (VDRE) (AID 2282968). Particulars: HepG2 VDRE cis-reporter transcription, actives raise or lower the signal. Put shortly:
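Steps: transfect HepG2 with multiple reporter transcription units; dose chemicals 24 h; isolate RNA; RT-PCR; label with 6-FAM primer extension; HpaI digest; capillary electrophoresis. Curves fitted both directions against DMSO.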

Assay [12] deals with X-box-binding protein 1 (Homo sapiens) (UniProt P17861). Briefly: ATG_Xbp1_CIS: Attagene CIS-FACTORIAL HepG2 Assay for human X-box Binding Protein 1 (XBP1) (AID 2282972). Particulars: HepG2 XBP1 cis-element reporter, Attagene multiplex; actives raise or lower the signal. Put shortly:
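Multiplexed cis-reporter readout in transfected HepG2 liver cells. Exposure lasted 24 hours. Activity in either direction was fitted against DMSO as negative control and baseline.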

Assay [13] addresses Transcriptional activator Myb (Homo sapiens) (UniProt P10242). In words: ATG_Myb_CIS: Attagene CIS-FACTORIAL HepG2 Assay for human Myeloblastosis (Myb) Proto-Oncogene Transcription Factor (AID 2282986). Particulars: HepG2 Attagene CIS-FACTORIAL Myb reporter transcription; actives raise or lower the signal. Put shortly:
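Fluorescence signals from capillary electrophoresis of RT-PCR-amplified reporter cDNA give the read-out. Cells: HepG2 transfected with multiple cis-regulated reporter units. Exposure lasts 24 hours; DMSO defines baseline for gain or loss of signal.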

The target in assay [14] is Nuclear respiratory factor 1 (Homo sapiens) (UniProt Q16656). In words: ATG_NRF1_CIS: Attagene CIS-FACTORIAL HepG2 Assay for human Nuclear Respiratory Factor 1 (NRF1) Orphan Gene (AID 2282987). Particulars: HepG2 NRF1 cis-element reporter, Attagene multiplex; actives raise or lower the signal. Put shortly: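 Transcriptional reporter readout, one component of a 52-endpoint multiplexed HepG2 panel. Exposure 24 h; mRNA detected via RT-PCR and fluorescent capillary electrophoresis; fitting in both directions against DMSO.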
Chain of Nuclear respiratory factor 1 (Homo sapiens) (Q16656 whole entry, looked up): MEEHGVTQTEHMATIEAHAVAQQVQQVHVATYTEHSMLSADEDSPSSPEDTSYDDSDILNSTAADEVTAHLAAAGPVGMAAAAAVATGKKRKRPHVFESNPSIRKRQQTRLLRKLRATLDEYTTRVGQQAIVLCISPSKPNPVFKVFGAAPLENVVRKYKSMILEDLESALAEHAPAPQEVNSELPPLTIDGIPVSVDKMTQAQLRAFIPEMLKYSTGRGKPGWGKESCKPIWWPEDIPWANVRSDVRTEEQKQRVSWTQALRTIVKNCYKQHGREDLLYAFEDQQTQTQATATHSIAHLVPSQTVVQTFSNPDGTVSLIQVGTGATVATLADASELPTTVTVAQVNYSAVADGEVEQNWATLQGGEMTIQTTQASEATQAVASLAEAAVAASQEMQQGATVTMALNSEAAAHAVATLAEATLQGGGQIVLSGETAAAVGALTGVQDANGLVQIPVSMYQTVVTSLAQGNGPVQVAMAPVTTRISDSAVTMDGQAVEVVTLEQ

Assay [15] deals with Myc proto-oncogene protein (Homo sapiens) (UniProt P01106). Briefly: ATG_Myc_CIS: Attagene CIS-FACTORIAL HepG2 Assay for human Myelocytomatosis (Myc) Proto-Oncogene Transcription Factor (AID 2282990). The conditions noted are these: HepG2, Attagene cis-reporter transcription factor activity; actives raise or lower the signal. An outline of the steps: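 HepG2 cells transiently transfected with multiple cis-promoter-driven reporter transcription units, so endogenous TF activity is read. After 24 h compound exposure, reporter mRNA was quantified by RT-PCR, 6-FAM labelling, HpaI digestion and capillary electrophoresis; bidirectional fit versus DMSO.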
Chain of Myc proto-oncogene protein (Homo sapiens) (P01106 whole entry, looked up): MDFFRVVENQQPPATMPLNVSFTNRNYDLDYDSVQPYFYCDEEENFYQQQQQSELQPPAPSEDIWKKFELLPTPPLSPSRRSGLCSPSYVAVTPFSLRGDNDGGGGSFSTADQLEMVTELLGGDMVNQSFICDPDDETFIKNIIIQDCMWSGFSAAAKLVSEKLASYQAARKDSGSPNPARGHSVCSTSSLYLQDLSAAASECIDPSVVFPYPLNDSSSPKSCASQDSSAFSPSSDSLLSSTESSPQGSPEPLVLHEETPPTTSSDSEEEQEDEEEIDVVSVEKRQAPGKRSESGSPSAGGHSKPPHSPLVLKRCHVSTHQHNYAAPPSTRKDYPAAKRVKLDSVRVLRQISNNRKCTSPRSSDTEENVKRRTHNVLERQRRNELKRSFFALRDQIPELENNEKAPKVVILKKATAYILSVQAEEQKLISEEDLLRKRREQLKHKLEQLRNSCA

Assay [16] is described as follows: ATG_NF_kB_CIS: Attagene CIS-FACTORIAL HepG2 Assay for human Nuclear Factor Kappa B (NF-kB) (AID 2282991). Particulars: HepG2 Attagene cis-factorial NF-kB reporter mRNA; actives raise or lower the signal. An outline of the steps:
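HepG2, transient multi-reporter transfection, cis promoter elements (endogenous TFs). 24 h exposure. Total RNA → RT → PCR → 6-FAM label → HpaI → CE. Gain/loss vs DMSO.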

Assay [17] in a line: ATG_NRF2_ARE_CIS: Attagene CIS-FACTORIAL HepG2 Assay for human Nuclear Factor Erythroid 2 Related Factor 2 (NFR2) response to Antioxidant Response Elements (ARE) (AID 2282992).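 On AC50: reporter mRNA level measured by RT-PCR and capillary electrophoresis fluorescence.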 Particulars: HepG2 Attagene ARE/NRF2 reporter, transcription factor activity; actives raise or lower the signal. An outline of the steps:
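Endogenous transcription factor activity in human liver HepG2 cells is tracked via a cis-element-driven reporter within a multiplexed set. mRNA induction is read by RT-PCR and capillary electrophoresis after 24 h, with DMSO as baseline.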

Assay [18] is described as follows: ATG_Oct_MLP_CIS: Attagene CIS-FACTORIAL HepG2 Assay for human Octamer-Binding Transcription Factor (Oct) (AID 2282993). The conditions noted are these: HepG2 Attagene cis-factorial Oct reporter, mRNA; actives raise or lower the signal. Put shortly:
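Read-out: reporter mRNA via RT-PCR plus capillary electrophoresis of 6-FAM-labelled fragments. Transiently transfected HepG2, 24 h exposure, endogenous TF activity on cis elements. Gain or loss of signal fitted relative to DMSO.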

The target of assay [19] is Cellular tumor antigen p53 (Homo sapiens) (UniProt P04637). Briefly: ATG_p53_CIS: Attagene CIS-FACTORIAL HepG2 Assay for human p53 Transcription Factor (AID 2282994). The conditions noted are these: HepG2 p53 cis-element reporter, Attagene mRNA; actives raise or lower the signal. An outline of the steps:
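Steps: transfect HepG2 with multiplexed cis reporter constructs; dose chemicals 24 h; extract RNA, reverse-transcribe, PCR-amplify reporter sequences; FAM-label, HpaI-digest, resolve fragments by CE. Activity fitted both directions relative to DMSO.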

In assay [20] the target is Signal transducer and activator of transcription 3 (Homo sapiens) (UniProt P40763). Briefly: ATG_STAT3_CIS: Attagene CIS-FACTORIAL HepG2 Assay for human Signal Transducer and Activator of Transcription 3 (STAT3) (AID 2282963). The conditions noted are these: HepG2, Attagene cis-factorial STAT3 reporter transcription; actives raise or lower the signal. An outline of the steps:
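HepG2, MRTU-transfected, 24 h dosing. RNA → RT → PCR → FAM label → HpaI → CE. Bidirectional fit vs DMSO.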

Chain of X-box-binding protein 1 (Homo sapiens) (P17861 whole entry, looked up): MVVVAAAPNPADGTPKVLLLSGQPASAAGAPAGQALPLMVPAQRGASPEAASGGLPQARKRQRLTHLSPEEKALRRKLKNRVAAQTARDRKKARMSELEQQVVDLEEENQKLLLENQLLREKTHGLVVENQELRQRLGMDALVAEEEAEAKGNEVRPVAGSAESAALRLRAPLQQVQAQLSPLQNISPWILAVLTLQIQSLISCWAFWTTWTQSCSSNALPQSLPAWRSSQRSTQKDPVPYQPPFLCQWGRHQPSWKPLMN
Chain of Cellular tumor antigen p53 (Homo sapiens) (P04637 whole entry, looked up, the tested form may be a part): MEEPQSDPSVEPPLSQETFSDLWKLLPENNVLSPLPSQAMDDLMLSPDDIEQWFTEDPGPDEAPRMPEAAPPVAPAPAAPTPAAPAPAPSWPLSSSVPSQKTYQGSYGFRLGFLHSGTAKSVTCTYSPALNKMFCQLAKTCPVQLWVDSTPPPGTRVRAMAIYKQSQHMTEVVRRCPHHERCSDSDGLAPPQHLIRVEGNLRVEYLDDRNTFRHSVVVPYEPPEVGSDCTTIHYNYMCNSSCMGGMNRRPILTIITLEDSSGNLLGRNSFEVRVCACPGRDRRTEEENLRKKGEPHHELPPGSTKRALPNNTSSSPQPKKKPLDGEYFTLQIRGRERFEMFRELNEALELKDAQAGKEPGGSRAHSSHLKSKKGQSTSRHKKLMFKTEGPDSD
Chain of Heat shock factor protein 1 (Homo sapiens) (Q00613 whole entry, looked up, the tested form may be a part): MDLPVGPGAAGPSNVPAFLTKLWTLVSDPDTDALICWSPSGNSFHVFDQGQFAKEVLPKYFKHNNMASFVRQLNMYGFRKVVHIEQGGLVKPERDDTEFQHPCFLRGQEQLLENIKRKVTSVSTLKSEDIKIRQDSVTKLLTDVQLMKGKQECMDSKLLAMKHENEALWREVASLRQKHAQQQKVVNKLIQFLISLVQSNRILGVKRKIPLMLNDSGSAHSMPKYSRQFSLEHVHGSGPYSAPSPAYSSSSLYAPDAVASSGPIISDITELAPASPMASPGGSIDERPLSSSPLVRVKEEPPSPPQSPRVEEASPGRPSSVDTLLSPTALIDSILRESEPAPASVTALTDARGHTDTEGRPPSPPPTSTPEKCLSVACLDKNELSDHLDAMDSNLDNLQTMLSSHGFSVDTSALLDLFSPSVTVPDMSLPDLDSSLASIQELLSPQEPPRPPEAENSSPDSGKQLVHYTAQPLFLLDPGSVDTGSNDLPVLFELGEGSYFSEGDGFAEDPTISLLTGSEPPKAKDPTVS
Chain of Hepatocyte nuclear factor 6 (Homo sapiens) (Q9UBC0 whole entry, looked up): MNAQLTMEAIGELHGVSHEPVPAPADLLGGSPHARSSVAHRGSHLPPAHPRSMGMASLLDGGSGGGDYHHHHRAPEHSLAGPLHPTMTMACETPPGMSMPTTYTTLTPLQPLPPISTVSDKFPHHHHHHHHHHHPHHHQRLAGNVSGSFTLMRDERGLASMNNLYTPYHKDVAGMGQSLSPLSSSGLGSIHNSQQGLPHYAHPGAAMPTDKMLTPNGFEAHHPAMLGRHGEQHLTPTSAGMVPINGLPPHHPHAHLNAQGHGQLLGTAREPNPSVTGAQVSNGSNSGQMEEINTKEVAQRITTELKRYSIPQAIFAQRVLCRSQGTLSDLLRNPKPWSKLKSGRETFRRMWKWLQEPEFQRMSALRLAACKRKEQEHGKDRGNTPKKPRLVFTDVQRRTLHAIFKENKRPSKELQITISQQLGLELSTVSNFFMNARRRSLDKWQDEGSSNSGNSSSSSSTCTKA
Chain of Transcriptional activator Myb (Homo sapiens) (P10242 whole entry, looked up): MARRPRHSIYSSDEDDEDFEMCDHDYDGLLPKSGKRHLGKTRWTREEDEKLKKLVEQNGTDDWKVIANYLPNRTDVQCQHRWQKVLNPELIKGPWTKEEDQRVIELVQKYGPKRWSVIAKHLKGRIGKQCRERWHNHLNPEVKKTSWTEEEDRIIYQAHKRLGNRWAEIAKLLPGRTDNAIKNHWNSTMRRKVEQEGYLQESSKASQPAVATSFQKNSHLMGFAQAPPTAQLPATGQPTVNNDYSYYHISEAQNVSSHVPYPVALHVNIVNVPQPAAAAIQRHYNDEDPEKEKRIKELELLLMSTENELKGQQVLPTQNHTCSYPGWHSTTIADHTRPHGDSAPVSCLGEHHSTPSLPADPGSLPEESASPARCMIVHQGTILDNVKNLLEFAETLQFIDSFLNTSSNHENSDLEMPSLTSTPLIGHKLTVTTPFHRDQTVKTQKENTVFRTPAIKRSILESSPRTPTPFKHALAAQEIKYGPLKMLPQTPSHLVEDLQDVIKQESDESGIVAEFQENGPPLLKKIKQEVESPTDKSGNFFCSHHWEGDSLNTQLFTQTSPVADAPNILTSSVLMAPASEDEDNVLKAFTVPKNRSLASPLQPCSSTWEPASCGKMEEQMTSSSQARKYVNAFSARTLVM
Chain of Signal transducer and activator of transcription 3 (Homo sapiens) (P40763 whole entry, looked up): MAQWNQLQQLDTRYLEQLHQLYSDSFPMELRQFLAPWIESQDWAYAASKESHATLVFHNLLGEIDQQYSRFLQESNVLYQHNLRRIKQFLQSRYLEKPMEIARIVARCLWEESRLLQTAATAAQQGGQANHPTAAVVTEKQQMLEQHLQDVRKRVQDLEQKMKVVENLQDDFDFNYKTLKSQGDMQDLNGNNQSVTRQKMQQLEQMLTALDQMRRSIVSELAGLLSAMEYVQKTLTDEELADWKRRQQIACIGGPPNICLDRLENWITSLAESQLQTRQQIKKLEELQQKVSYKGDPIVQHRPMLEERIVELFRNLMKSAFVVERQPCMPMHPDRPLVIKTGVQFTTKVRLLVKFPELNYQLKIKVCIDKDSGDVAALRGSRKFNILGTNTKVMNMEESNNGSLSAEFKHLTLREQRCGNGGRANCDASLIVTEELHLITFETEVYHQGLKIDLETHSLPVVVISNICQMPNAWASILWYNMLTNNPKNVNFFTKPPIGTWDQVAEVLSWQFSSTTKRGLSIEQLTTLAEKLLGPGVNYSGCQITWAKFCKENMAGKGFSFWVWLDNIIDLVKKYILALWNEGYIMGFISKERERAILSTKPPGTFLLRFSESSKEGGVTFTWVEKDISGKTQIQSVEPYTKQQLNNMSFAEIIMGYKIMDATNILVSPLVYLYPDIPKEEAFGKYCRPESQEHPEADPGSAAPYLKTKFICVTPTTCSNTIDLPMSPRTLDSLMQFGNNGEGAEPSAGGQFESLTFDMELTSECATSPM

With `CNC(=N[N+](=O)[O-])NCC1CCOC1` (stereo not drawn), the result in [1], in assay [2], in [3], in [4], in [5] and in [6] was inactive. Moreover, the result in [7], in assay [8], in assay [9], in [10], in assay [11] and in assay [12] was inactive. In addition, the call in assay [13], in assay [14], in assay [15], in assay [16], in [17] and in [18] was inactive. Besides, the outcome in [19] was inactive.

In general, AC50 refers to the midpoint of the concentration-response curve, whichever way the signal moves. On to `Cc1ccc(N(SC(F)(Cl)Cl)S(=O)(=O)N(C)C)cc1`, for which the AC50 in assay [1] was 15.8 µM (active); in assay [2], 14.7 µM (active); in assay [5], 16.5 µM (active); in [8] it was 16.6 µM (active); in assay [11] it was 14.4 µM (active); in [12], 17 µM (active). In addition, the results for the AC50 in [15], in [17] and in assay [18] were 20.3 µM (active), 13.9 µM (active) and 17.7 µM (active), respectively. Further, the call in assay [3], in assay [4], in assay [20], in assay [7], in assay [9] and in [10] was inactive. Further, the compound was called inactive in [13], in [14], in [16] and in assay [19].

For the compound `CCc1cc(C)cc(CC)c1-c1c(OC(=O)C(C)(C)C)n2n(c1=O)CCOCC2`, the compound was classed as inactive in assay [1], in [2], in assay [3], in [4], in assay [5] and in assay [6]. Moreover, the compound was called inactive in assay [20], in assay [7], in [8], in assay [9], in [10] and in [11]. For the same compound, the result in [12], in assay [13], in assay [14], in [15], in assay [16] and in [17] was inactive. Also, the result in assay [18] and in assay [19] was inactive.
